Among the data in ChEMBL document CHEMBL3988442, “University of Dundee, Small-Polar-MMV Screening Library” (2021) are Percent Effect values, retold here.

The structures appear in SMILES notation.

Experiment [1] concerns the target T1, Aspartate--tRNA(Asp/Asn) ligase (Mycobacterium tuberculosis (strain ATCC 25618 / H37Rv)) (UniProt P9WFW3). Note: in the data most compounds retested in dose-response had high values.
T1 sequence (whole entry): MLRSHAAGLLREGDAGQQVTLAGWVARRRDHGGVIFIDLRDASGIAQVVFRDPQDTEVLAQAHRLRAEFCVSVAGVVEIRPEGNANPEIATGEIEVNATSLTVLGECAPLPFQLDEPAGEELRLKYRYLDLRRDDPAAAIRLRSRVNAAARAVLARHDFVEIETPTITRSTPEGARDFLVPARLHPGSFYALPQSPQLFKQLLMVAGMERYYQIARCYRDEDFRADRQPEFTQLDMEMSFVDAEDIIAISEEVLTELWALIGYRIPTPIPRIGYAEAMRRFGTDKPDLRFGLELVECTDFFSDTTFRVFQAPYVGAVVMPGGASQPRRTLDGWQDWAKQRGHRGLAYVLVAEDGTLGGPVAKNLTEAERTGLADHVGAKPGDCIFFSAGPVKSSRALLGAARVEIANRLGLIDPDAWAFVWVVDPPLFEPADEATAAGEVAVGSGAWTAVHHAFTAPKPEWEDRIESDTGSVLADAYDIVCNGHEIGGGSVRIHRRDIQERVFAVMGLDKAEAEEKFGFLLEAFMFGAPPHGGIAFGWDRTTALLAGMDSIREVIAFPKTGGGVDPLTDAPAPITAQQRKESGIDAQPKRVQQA
Put plainly: Assay for Asp RNA synthetase-1 from Mycobacterium tuberculosis. The format is functional. Also on record: scale not given: direction of the effect not stated beside the values. The conditions noted are these: 30 µM.

The target in experiment [2] is Shiga toxin 2 (Escherichia coli O157:H7) (UniProt P09385+P09386). Put plainly: E. coli 0.157:H7 Shiga Toxin SOP - stx2 screening assay. The format is functional. Also on record: scale not given: direction of the effect not stated beside the values. The conditions noted are these: 30 µM.

As to `Cc1cc(C(=O)N2CCCC2Cn2nc(C)cc2C)on1` (stereo not given), the Percent Effect was 0.681% in experiment [1] and 20% in experiment [2].

Regarding `Cc1cnccc1N1CCCN(C(=O)CCCS(N)(=O)=O)CC1`, the figures for the Percent Effect in experiment [1] and in experiment [2] were -1.55% and -11.6%, respectively.

On to `O=C(NCCO)C1(Cc2cc(-c3ccc(F)cc3F)no2)CCOCC1`, for which the Percent Effect in experiment [1] amounted to 2.58%; in experiment [2], 1.08%.

As for `COc1ccccc1N1CCC(CNCc2cccc(OC)c2OC)C1` (stereo not given), the Percent Effect was 10.8% in experiment [1] and -7.96% in experiment [2].

For `CC(C)c1nc(CN(C)C2CCN(Cc3nc(C4CC4)no3)C2)no1` (stereo not given), the Percent Effect in experiment [1] was 5.06%; in experiment [2], -26.4%.

As for `CC(C)c1nn(C)c(N2CCOCC2)c1CN[C@H](C)CO`, the Percent Effect in experiment [1] was -1.94%; in experiment [2], 30.8%.

In the case of `CCCNC(=O)CN1CCN(Cc2csc(C(C)(C)C)n2)CC1`, the Percent Effect was -3.03% in experiment [1] and 11.1% in experiment [2].

As to `COc1ccc(Cc2cccc(C3CCN(C)CC3)n2)cc1`, the Percent Effect in experiment [1] is -1.77%; in experiment [2], -4.18%.

Consider `CCS(=O)(=O)c1ccccc1N1CCC(NC(=O)c2ccc[nH]2)CC1`, for which the Percent Effect in experiment [1] was -2.04%; in experiment [2], 9.33%.

`COc1cccc(C(=O)Nc2cc(CC(C)C)nn2C)c1`: the Percent Effect in experiment [1] was -7.31%; in experiment [2], 12%.

On to `CC(=O)NCC(=O)N1CCN(CC2CC2)c2ncccc2C1`, for which the Percent Effect in experiment [1] was -4.63%; in experiment [2], -0.0207%.

For the compound `CC(C)c1ccc(OCn2ccc(C(=O)N3CCCC3)n2)cc1`, the Percent Effect in experiment [1] was 5.38%; in experiment [2], -13.8%.

As to `CC(C)c1cc(NC(=O)CN2CCNC(=O)C2)on1`, the Percent Effect in experiment [1] was 2.59%; in experiment [2], -3.5%.

Regarding `NS(=O)(=O)N1CCc2ccc(NC(=O)Cc3ccc(F)cc3)cc21`, the Percent Effect in experiment [1] is -5.84%; in experiment [2] it was -15%.

In the case of `N#Cc1cccc(SCCS(N)(=O)=O)c1`, the Percent Effect in experiment [1] is 0.306%; in experiment [2], -7.47%.

For `CCc1nc(CN2CCCN(C(=O)c3c(C)noc3C)CC2)cs1`, the figures for the Percent Effect in experiment [1] and in experiment [2] were 1.9% and -25.2%, respectively.

`O=C(NCCN1CCC(c2cccs2)CC1)Nc1cccs1`: the Percent Effect in experiment [1] is -7.93%; in experiment [2] it was -125%.

As for `CC(NC(=O)NCCOc1ccc(F)c(F)c1)c1nncn1C` (stereo not given), the figures for the Percent Effect in experiment [1] and in experiment [2] were -4.5% and 27.5%, respectively.

On to `CCn1ncc2c1CCCC2NCC1=Cc2ccccc2OC1` (stereo not given), for which the results for the Percent Effect in experiment [1] and in experiment [2] were 4.82% and -23.2%, respectively.

Turning to `OC(CN1CCC(c2ccn[nH]2)CC1)c1cccc(F)c1` (stereo not given), the values for the Percent Effect in experiment [1] and in experiment [2] were -4.71% and -2.5%, respectively.
